Data reported in PubChem BioAssay (NCI).
About 83,000 compounds went through this panel and 20% of them were active in at least one assay; those are over-represented in the sample as a whole.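 Single-dose data. Exposure time 48 hours. Values below 10 considered active.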 Calls of active or inactive are those of the source.

Experiments:
Experiment in all cases: NCI-60 one-dose screen, 48 h (100 = growth as untreated, 0 = no growth, -100 = all killed)
Conditions in all cases: 10 µM unless noted
NCI-H23 lung = system: NCI-H23 lung
NCI-H226 lung = system: NCI-H226 lung
NCI-H322M lung = system: NCI-H322M lung
HOP-62 NSCLC = system: HOP-62 NSCLC
NCI-H460 lung = system: NCI-H460 lung
HOP-92 NSCLC = system: HOP-92 NSCLC
NCI-H522 lung = system: NCI-H522 lung
A549/ATCC NSCLC = system: A549/ATCC NSCLC
786-0 renal = system: 786-0 renal
COLO 205 colon = system: COLO 205 colon
DU-145 prostate = system: DU-145 prostate
K-562 leukemia = system: K-562 leukemia
MALME-3M melanoma = system: MALME-3M melanoma
MDA-MB-231 breast = system: MDA-MB-231 breast
RXF 393 renal = system: RXF 393 renal
SF-268 CNS = system: SF-268 CNS
SF-295 CNS = system: SF-295 CNS
SF-539 CNS = system: SF-539 CNS
UACC-257 melanoma = system: UACC-257 melanoma
M14 melanoma = system: M14 melanoma

Measured: growth

Cn1cc(C(=O)C[n+]2ccccc2)c2ccccc21
inactive: NCI-H23 lung 91.7% | NCI-H226 lung 99.1% | NCI-H322M lung 104% | HOP-62 NSCLC 95.6% | NCI-H460 lung 107% | HOP-92 NSCLC 92.1% | NCI-H522 lung 96.9% | A549/ATCC NSCLC 102% | 786-0 renal 97.4% | COLO 205 colon 101% | DU-145 prostate 109% | K-562 leukemia 106% | MALME-3M melanoma 96.7% | MDA-MB-231 breast 100% | RXF 393 renal 99.6% | SF-268 CNS 94.7% | SF-295 CNS 102% | SF-539 CNS 89.6% | UACC-257 melanoma 111% | M14 melanoma 99.2%

CC1(C)N(Nc2ccccc2)C(=O)C2CCCN21 (stereo not given)
active: K-562 leukemia 8.29% | M14 melanoma 10%
inactive: NCI-H23 lung 97.2% | NCI-H226 lung 84.6% | NCI-H322M lung 87.4% | HOP-62 NSCLC 76.1% | NCI-H460 lung 99.8% | HOP-92 NSCLC 52.7% | NCI-H522 lung 53.2% | A549/ATCC NSCLC 79.4% | 786-0 renal 33.4% | COLO 205 colon 104% | DU-145 prostate 16.8% | MALME-3M melanoma 84.2% | MDA-MB-231 breast 89.6% | RXF 393 renal 116% | SF-268 CNS 39.5% | SF-295 CNS 84.5% | SF-539 CNS 89.3% | UACC-257 melanoma 89.2%

COc1ccc(C(C#N)C(C)=O)cc1 (stereo not given)
inactive: NCI-H23 lung 97.9% | NCI-H226 lung 99.9% | NCI-H322M lung 135% | HOP-62 NSCLC 98.8% | NCI-H460 lung 102% | HOP-92 NSCLC 111% | NCI-H522 lung 82.5% | A549/ATCC NSCLC 101% | 786-0 renal 107% | COLO 205 colon 106% | DU-145 prostate 92.6% | K-562 leukemia 104% | MALME-3M melanoma 108% | MDA-MB-231 breast 116% | RXF 393 renal 111% | SF-268 CNS 88.9% | SF-295 CNS 107% | SF-539 CNS 103% | UACC-257 melanoma 93% | M14 melanoma 101%

CO/N=C1\CC[C@]2(C)[C@H]3CC[C@]4(C)C(=O)CC[C@H]4[C@@H]3C[C@@H]3SC(N)=N[C@@]32C1
inactive: NCI-H23 lung 99.4% | NCI-H226 lung 107% | NCI-H322M lung 105% | HOP-62 NSCLC 112% | NCI-H460 lung 98.9% | HOP-92 NSCLC 105% | NCI-H522 lung 94.9% | A549/ATCC NSCLC 101% | 786-0 renal 98% | COLO 205 colon 111% | DU-145 prostate 87.9% | K-562 leukemia 70.7% | MALME-3M melanoma 94% | MDA-MB-231 breast 101% | RXF 393 renal 104% | SF-268 CNS 93.5% | SF-295 CNS 99.1% | SF-539 CNS 100% | UACC-257 melanoma 101% | M14 melanoma 86%

Nc1ccc2c(c1)Cc1cc(N)ccc1-2
inactive: NCI-H23 lung 92.3% | NCI-H226 lung 91.4% | NCI-H322M lung 90% | HOP-62 NSCLC 87.1% | NCI-H460 lung 93.1% | HOP-92 NSCLC 76.5% | NCI-H522 lung 92.8% | A549/ATCC NSCLC 84.3% | 786-0 renal 105% | COLO 205 colon 90% | DU-145 prostate 107% | K-562 leukemia 112% | MALME-3M melanoma 85.7% | MDA-MB-231 breast 75.6% | RXF 393 renal 87.9% | SF-268 CNS 95.4% | SF-295 CNS 100% | SF-539 CNS 96.8% | UACC-257 melanoma 91.3% | M14 melanoma 92.7%

Cc1ccc(S(=O)(=O)n2cc([C@@]3(O)C[C@H](CSC#N)OC3=O)c3ccccc32)cc1
inactive: NCI-H23 lung 82% | NCI-H226 lung 85.3% | NCI-H322M lung 106% | HOP-62 NSCLC 100% | NCI-H460 lung 86.3% | NCI-H522 lung 86.3% | A549/ATCC NSCLC 70.6% | 786-0 renal 95.6% | COLO 205 colon 59.2% | DU-145 prostate 43.9% | K-562 leukemia 48.5% | MALME-3M melanoma 61.7% | MDA-MB-231 breast 55.3% | RXF 393 renal 50.9% | SF-268 CNS 72.4% | SF-295 CNS 94.8% | SF-539 CNS 51.2% | UACC-257 melanoma 96.1% | M14 melanoma 66.2%
active: HOP-92 NSCLC -28.2%
